Source: PubChem (National Center for Advancing Translational Sciences (NCATS))
An excerpt weighted towards active compounds, which were near 11% of everything screened.
PNC assembly inh: High Content Assay for Compounds that inhibit the Assembly of the Perinucleolar Compartment; PC3M PTB-GFP, PNC prevalence imaging, 16 h; hits give low values; activity change (PNC), negative = inhibition, % at 10 µM; actives 3.1% (n = 140,000);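 active = readout at or below -70, meaning at least 70% loss of cells showing the perinucleolar compartment, a nuclear body marking cancer cells; inconclusive = readout between -30 and a set limit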
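Compounds are pinned in duplicate onto adhered PC3M cells stably expressing GFP-tagged PTB and incubated 16 h at 37 C. Cells are then fixed, nuclei stained with Hoechst, and PNC-positive cells counted.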
ALDH1A1 inh: qHTS Assay for Inhibitors of Aldehyde Dehydrogenase 1 (ALDH1A1); Aldehyde dehydrogenase 1A1 (Homo sapiens), P00352; Purified ALDH1A1, NADH fluorescence, propionaldehyde substrate; Potency, µM (titrated, usually from 75.3 µM), hits mostly inhibitors; actives 7.3% (n = 220,000)
HPGD inh: qHTS Assay for Inhibitors of HPGD (15-Hydroxyprostaglandin Dehydrogenase); purified HPGD, NADH fluorescence kinetic, PGE2 substrate; Potency, µM, usual class: inhibitors; actives 4.3% (n = 150,000)
Target sequence (P15428 whole entry, looked up): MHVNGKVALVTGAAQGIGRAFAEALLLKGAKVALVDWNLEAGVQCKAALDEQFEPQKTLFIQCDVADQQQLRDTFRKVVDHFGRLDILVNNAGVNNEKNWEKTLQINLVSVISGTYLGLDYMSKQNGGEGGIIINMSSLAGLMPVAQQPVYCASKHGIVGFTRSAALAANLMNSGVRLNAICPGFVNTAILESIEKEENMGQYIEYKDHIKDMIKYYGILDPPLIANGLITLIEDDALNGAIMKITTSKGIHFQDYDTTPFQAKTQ
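20 nM HPGD preincubated 15 min at room temperature with compound in 50 mM Tris-HCl pH 8, 0.01% Tween 20. Started with 1 mM NAD+ and 30 uM prostaglandin E2; NADH fluorescence (360/450 nm) read 5 times over 30-s intervals, last minus first.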
JMJD2E inh: qHTS Assay for Inhibitors of Human Jumonji Domain Containing 2E (JMJD2E); JMJD2E catalytic domain, FDH-coupled NADH fluorescence (FDH is formaldehyde dehydrogenase); actives 1.6% (n = 230,000); Lysine-specific demethylase 4E (Homo sapiens), B2RXH2; AID 2147, 2009; Potency, µM (highest dose often 57.1 µM), actives largely listed as inhibitors; note: nearly all actives have a fitted effect of over 50% in size
Target sequence (B2RXH2 1-337 limits assumed): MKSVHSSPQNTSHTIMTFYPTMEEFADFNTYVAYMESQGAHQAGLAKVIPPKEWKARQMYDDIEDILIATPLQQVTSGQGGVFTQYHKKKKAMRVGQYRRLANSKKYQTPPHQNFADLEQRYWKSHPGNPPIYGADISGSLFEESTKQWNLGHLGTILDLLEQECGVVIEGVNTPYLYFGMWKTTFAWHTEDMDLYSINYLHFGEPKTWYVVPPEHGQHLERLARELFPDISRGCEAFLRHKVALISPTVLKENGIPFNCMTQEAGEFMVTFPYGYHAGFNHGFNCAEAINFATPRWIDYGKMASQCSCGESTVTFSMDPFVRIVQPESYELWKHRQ
A number is an active result; [ ] = remark or other dose. Unless noted, calls come from the whole dose curve; as a rule, active = well fitted inhibition curve with a large enough effect (not every such curve was filed as active); inconclusive = small, poorly fitted or top-dose-only effect, or another doubt; inactive = no such curve, though single readings can be large or run the other way.

How did CN(C)c1ccc(S(=O)(=O)NCC(=O)OCC(=O)Nc2cc(Cl)cc(Cl)c2)cc1[N+](=O)[O-] do in these assays?
PNC assembly inh: inactive; ALDH1A1 inh: 14µM; HPGD inh: inactive; JMJD2E inh: inconclusive

How did CN(CC(=O)NCCc1ccc(Cl)cc1)S(=O)(=O)c1ccc2c(c1)c(=O)n(C)c(=O)n2C do in these assays?
PNC assembly inh: inactive; ALDH1A1 inh: inactive; HPGD inh: inactive; JMJD2E inh: inactive

What do the screens show for `COc1ccc(CCN2C(=O)CC(NNc3ccc([N+](=O)[O-])cc3)C2=O)cc1OC` (centres undefined)?
ALDH1A1 inh: 10µM; JMJD2E inh: inconclusive

Results for CC1(C)CC(=O)c2c(oc3ccc(NS(=O)(=O)c4ccc(C(=O)O)cc4)cc23)C1 ?
ALDH1A1 inh: inactive; JMJD2E inh: inactive

Results for CCOC(=O)C1=C[C@@]2(CC)CCCN3CCc4c(n1c1ccccc41)C32 (some centres undefined) ?
ALDH1A1 inh: inactive; HPGD inh: inactive; JMJD2E inh: inactive

What do the screens show for `CSc1ccc(C(=S)N2CCN(Cc3ccccc3)CC2)cc1`?
PNC assembly inh: inactive; ALDH1A1 inh: 2.24µM; HPGD inh: inconclusive; JMJD2E inh: inactive

Results for Cc1ccc2[nH]c(=O)c(CN(Cc3nnnn3Cc3ccccc3)C3CCCC3)cc2c1 ?
PNC assembly inh: inactive; ALDH1A1 inh: 20µM; HPGD inh: inactive; JMJD2E inh: inconclusive

Results for Cc1cnc(CNc2ncncc2-c2cccc(NS(C)(=O)=O)c2)cn1 ?
ALDH1A1 inh: inactive

Results for Cc1ccc(-n2ncc3c(=O)[nH]c(SCC(=O)N4CCC(C)CC4)nc32)cc1C ?
PNC assembly inh: inactive; ALDH1A1 inh: inactive; HPGD inh: inactive; JMJD2E inh: inactive

What do the screens show for `CCN(CC)CC1CCN(c2ncc3ncnc(Nc4ccc(F)c(Cl)c4)c3n2)CC1`?
ALDH1A1 inh: inactive; HPGD inh: inactive

What do the screens show for `O=C(Nc1ccc2c(c1)OCO2)C1CCN(C(=O)c2ccc([N+](=O)[O-])cc2)CC1`?
ALDH1A1 inh: inactive; JMJD2E inh: inactive

How did O=c1c(C(c2ccc(O)cc2)c2c(O)nc3n(c2=O)CCS3)c(O)nc2n1CCS2 do in these assays?
PNC assembly inh: inactive; ALDH1A1 inh: 13µM; HPGD inh: 13µM; JMJD2E inh: inactive

How did N#Cc1nc(-c2ccc(OCc3ccccc3Cl)cc2)oc1NCCCn1ccnc1 do in these assays?
PNC assembly inh: inconclusive; ALDH1A1 inh: inconclusive; HPGD inh: inconclusive; JMJD2E inh: 3.2µM

What do the screens show for `CN(C)CCNC(=O)c1ccc(-n2c(=O)c(=O)[nH]c3ccccc32)cc1`?
ALDH1A1 inh: inactive; HPGD inh: inactive

Results for CCCNC(=O)OC[C@@H]1O[C@H](CCO/N=C2\c3cc(OC)ccc3O[C@H](c3cccc(OC)c3)[C@H]2O)C=C[C@@H]1Oc1ccc(OC)cc1 ?
ALDH1A1 inh: inactive[13.5 µM]

How did CCN(CC)C1CC(=O)N(c2cccc(C)c2)C1=O (centres undefined) do in these assays?
PNC assembly inh: inactive; ALDH1A1 inh: 3.5µM; HPGD inh: inactive; JMJD2E inh: inactive

What do the screens show for `COc1ccc(/C=C2\CCCC3C2=NC(=S)NC3c2ccc(OC)cc2)cc1` (centres undefined)?
PNC assembly inh: inactive; ALDH1A1 inh: 8.9µM; HPGD inh: inconclusive; JMJD2E inh: inconclusive

Results for Cn1cccc1/C=C1\SC(=S)N(NC(=O)c2cccc(Cl)c2)C1=O ?
PNC assembly inh: inactive; ALDH1A1 inh: 2µM; HPGD inh: inactive; JMJD2E inh: inactive

How did Cc1c(N=Cc2ccc(O)c(Br)c2)cccc1[N+](=O)[O-] do in these assays?
PNC assembly inh: inconclusive; ALDH1A1 inh: 22µM; HPGD inh: inconclusive; JMJD2E inh: inactive

What do the screens show for `CCOC(=O)/C=C/C(=O)OCC(=O)Nc1ccc(Cl)cc1Cl`?
ALDH1A1 inh: 25µM; JMJD2E inh: inactive

Results for C[N+](C)(C)CCOP(=O)([O-])OP(=O)(O)OCC1OC(n2ccc(N)nc2=O)C(O)C1O (centres undefined) ?
ALDH1A1 inh: inactive; HPGD inh: inactive; JMJD2E inh: inactive

Results for CC(=O)Oc1ccc2c(=O)c(Oc3ccccc3)coc2c1OC(C)=O ?
PNC assembly inh: inactive; ALDH1A1 inh: inactive; HPGD inh: inactive; JMJD2E inh: 3.5µM

How did COc1ccc(C(C)=O)c(O)c1 do in these assays?
ALDH1A1 inh: inconclusive; HPGD inh: 17.8µM; JMJD2E inh: inactive

Results for O=S(=O)(c1ccccc1)n1ccc2ccccc21 ?
PNC assembly inh: inactive; ALDH1A1 inh: inconclusive; HPGD inh: inconclusive; JMJD2E inh: inactive

How did CCCC(=O)NC(c1ccccc1OC)c1ccc2cccnc2c1O (centres undefined) do in these assays?
ALDH1A1 inh: inactive; JMJD2E inh: 31.6µM

Results for O=c1c2sccc2[nH]c(=S)n1Cc1ccccc1 ?
PNC assembly inh: inactive; ALDH1A1 inh: inconclusive; HPGD inh: inactive; JMJD2E inh: inactive

Results for CCOc1c(OC(C)=O)ccc(/C=C2\N=C(SCC)SC2=O)c1[N+](=O)[O-] ?
PNC assembly inh: inactive; ALDH1A1 inh: inconclusive; HPGD inh: 10µM; JMJD2E inh: inactive

How did CCN(CC)S(=O)(=O)c1ccc(Cl)c(NC(=O)COC(=O)c2ccc(O)cc2)c1 do in these assays?
ALDH1A1 inh: 16µM; JMJD2E inh: inactive

What do the screens show for `O=C1c2oc3ccc(Cl)cc3c(=O)c2C(c2ccccn2)N1CCCN1CCOCC1` (centres undefined)?
PNC assembly inh: inactive; ALDH1A1 inh: 7.9µM; HPGD inh: inactive; JMJD2E inh: inconclusive

What do the screens show for `CC1CC[C@]2(CO)CC[C@]3(C)C(=CCC4[C@@]5(C)CCC(O)C(C)(C)C5CC[C@@]43C)C2C1C` (some centres undefined)?
ALDH1A1 inh: inactive; HPGD inh: inactive; JMJD2E inh: inactive

What do the screens show for `CN(C)S(=O)(=O)c1ccc(=S)[nH]c1`?
ALDH1A1 inh: 1µM; JMJD2E inh: inactive

How did CC(CC(=O)O)(CC(=O)O)c1ccccc1 do in these assays?
ALDH1A1 inh: inactive[13.5 µM]; HPGD inh: inactive

Results for O=C(CN1CCN(S(=O)(=O)c2cc(Cl)ccc2Cl)CC1)Nc1ccc2c(c1)OCCO2 ?
PNC assembly inh: inactive; ALDH1A1 inh: 8.9µM; HPGD inh: inactive; JMJD2E inh: inactive

What do the screens show for `Cc1noc(C)c1-c1nccc(-n2ccnc2)n1`?
ALDH1A1 inh: inactive; HPGD inh: inactive; JMJD2E inh: inactive

What do the screens show for `CN1CCN(C2CCCCCC2)CC1`?
PNC assembly inh: -119; ALDH1A1 inh: inactive; HPGD inh: inactive; JMJD2E inh: inactive

How did Cc1ccc(NC(=O)c2ccc(-c3nn(C)c(=O)c4ccccc34)cc2)cc1 do in these assays?
PNC assembly inh: inactive; ALDH1A1 inh: inactive; HPGD inh: 18µM; JMJD2E inh: inactive

What do the screens show for `CC1CCN(C(=O)c2ccc(NC(=O)C3CCCO3)cc2)CC1` (centres undefined)?
PNC assembly inh: inconclusive; ALDH1A1 inh: inconclusive; HPGD inh: 0.71µM; JMJD2E inh: inactive
